Experimental data from PubChem BioAssay (NCATS).
Where “and” joins values, the source holds several entries; their conditions need not be identical. Equal entries are not always repeated. Records with an inconclusive call do not appear. Calls of active or inactive are those of the source. Unless noted, the call rests on the fitted dose curve; in most records, active means well fitted curve in either direction with a large enough effect (not every such curve was filed as active); inconclusive means small, poorly fitted or top-dose-only effect, or another doubt; inactive means flat fitted curve, though single readings scatter.

Key:
[1] = AP1 Signaling Pathway (AID 357); conditions: ME-180 AP-1-bla reporter, EGF-induced, beta-lactamase ratio, 5 h; further: on the % scale 0 is the no-effect control and ±100 the full control effect
How it was run: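 Titration-series screen for positive or negative modulators of EC50 EGF-induced signaling in ME-180 cells carrying an AP-1-driven beta-lactamase reporter. After 5 hours at 37 degrees Celsius, CCF4 460nm/530nm emission ratio gave %Activity; AC50 values derived.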

[2] = NFAT Signaling Pathway (AID 444); conditions: Jurkat NFAT-bla M1, carbachol, beta-lactamase ratio, 5 h;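 further: carbachol stimulus at about its EC50 of 1 µM final; on the % scale 0 is the no-effect control and ±100 the full control effect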
How it was run: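 Read-out: CCF4 FRET ratio (460 nm/530 nm) after 1 h RT dye loading, used for %activity and AC50 from titration series. Cells: Jurkat NFAT-β-lactamase/M1 line, treated with compound plus 1 uM carbachol for 5 h, 37 °C.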

[3] = Stat Signaling Pathway (AID 446); conditions: ME-180 (cervical carcinoma) SIE beta-lactamase reporter, IL-6 stimulated, 5 h;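 further: ME-180 cervical cancer cells given 40 pM IL-6 alongside compound; SIE-controlled beta-lactamase reporter measured as 460/530 nm FRET emission ratio; on the % scale 0 is the no-effect control and ±100 the full control effect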
How it was run: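 IL-6/STAT signaling read in ME-180 cells via an SIE beta-lactamase reporter. Stimulus was 40 pM IL-6 (its AC50) for 5 hrs, so both activation and inhibition register.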

[4] = molecular target: Cytochrome P450 1A2 (Homo sapiens) (UniProt P05177); assay: p450-cyp1a2 (AID 410; calls by dose curve; further: potency means the concentration at half of the fitted maximal effect;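 on activity change, negative = inhibition: -100% = full effect of reference inhibitor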); conditions: recombinant CYP1A2, luciferin-ME demethylation, luminescence; series mostly up to 25.6 µM
Cytochrome P450 1A2 (Homo sapiens), sequence (P05177 whole entry, looked up): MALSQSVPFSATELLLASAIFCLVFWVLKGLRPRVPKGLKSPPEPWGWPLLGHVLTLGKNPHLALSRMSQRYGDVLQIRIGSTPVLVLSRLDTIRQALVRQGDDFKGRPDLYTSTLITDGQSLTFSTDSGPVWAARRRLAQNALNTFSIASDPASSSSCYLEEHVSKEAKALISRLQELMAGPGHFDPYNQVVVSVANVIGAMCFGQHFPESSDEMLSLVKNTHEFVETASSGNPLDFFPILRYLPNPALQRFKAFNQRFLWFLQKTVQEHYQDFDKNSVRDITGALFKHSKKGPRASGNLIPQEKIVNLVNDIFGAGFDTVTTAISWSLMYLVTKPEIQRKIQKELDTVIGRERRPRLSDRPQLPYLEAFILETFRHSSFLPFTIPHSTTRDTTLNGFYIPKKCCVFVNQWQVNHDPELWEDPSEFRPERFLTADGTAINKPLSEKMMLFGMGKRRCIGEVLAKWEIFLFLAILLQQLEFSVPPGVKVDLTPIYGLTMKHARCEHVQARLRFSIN
How it was run: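 20nM CYP1A2 with 100uM Luciferin-ME (at Km) in 100mM KPO4; compound preincubated 10 min, NADPH regeneration added, 60 min at room temperature. Luciferin quantified by luminescence after detection reagent; normalized to 57 uM furafylline.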

[5] = molecular target: Glucocorticoid receptor (Homo sapiens) (UniProt P04150); assay: GR-GFP Redistribution (AID 450;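 active means compounds whose dose series gives a full or clear partial fitted curve of increased nuclear translocation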; further: potency means the concentration at half of the fitted maximal effect); conditions: U2OS GR-GFP nuclear translocation, laser cytometry, 2 h
Glucocorticoid receptor (Homo sapiens), sequence (P04150 whole entry, looked up, the tested form may be a part): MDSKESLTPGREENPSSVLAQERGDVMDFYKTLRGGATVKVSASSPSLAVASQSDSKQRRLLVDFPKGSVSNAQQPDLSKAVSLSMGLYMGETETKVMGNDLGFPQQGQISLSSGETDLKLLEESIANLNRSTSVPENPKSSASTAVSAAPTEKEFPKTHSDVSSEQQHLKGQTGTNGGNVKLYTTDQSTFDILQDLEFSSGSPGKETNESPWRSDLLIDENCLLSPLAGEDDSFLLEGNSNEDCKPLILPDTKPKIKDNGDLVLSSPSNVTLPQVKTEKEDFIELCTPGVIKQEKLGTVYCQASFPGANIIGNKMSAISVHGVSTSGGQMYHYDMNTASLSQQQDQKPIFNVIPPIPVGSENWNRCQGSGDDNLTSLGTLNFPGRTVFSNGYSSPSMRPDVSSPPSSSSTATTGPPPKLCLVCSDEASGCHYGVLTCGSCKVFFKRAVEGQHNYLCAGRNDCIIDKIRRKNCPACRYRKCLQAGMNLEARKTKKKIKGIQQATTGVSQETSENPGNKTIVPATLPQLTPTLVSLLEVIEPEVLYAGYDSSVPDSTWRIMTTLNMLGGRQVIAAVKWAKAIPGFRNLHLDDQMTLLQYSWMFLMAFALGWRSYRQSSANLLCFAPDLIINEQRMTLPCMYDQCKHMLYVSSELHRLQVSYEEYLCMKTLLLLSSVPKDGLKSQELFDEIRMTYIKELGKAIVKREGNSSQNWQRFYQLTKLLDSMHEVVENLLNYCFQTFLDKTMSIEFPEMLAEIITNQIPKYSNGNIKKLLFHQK

[6] = molecular target: Glucocorticoid receptor (Homo sapiens) (UniProt P04150); assay: GR-EFC Redistribution (AID 451; calls by dose curve; further: potency means the concentration at half of the fitted maximal effect); conditions: CHO-K1 GR-EFC translocation, beta-gal luminescence, 2 h
How it was run: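 Translocation of GR-ED fusion to nuclear EA restores b-gal, read by luminescence after 1 h room-temperature detection. Engineered CHO-K1 biosensor cells, 1,000/well, exposed 2 h at 37 C to titrations up to 46 uM final.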

[7] = molecular target: Mitogen-activated protein kinase 10 (Mus musculus) (UniProt Q61831); assay: JNK3 AlphaScreen Assay (AID 530); conditions: JNK3 lysate, c-Jun phosphorylation; series mostly up to 25.6 µM;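 further: kinase came from lysate of stimulated human HepG2 cells; signal reports phosphorylation of biotinylated GST-cJun 1-79 at Ser73 with 10 µM ATP; on the % scale 0 is the no-effect control and ±100 the full control effect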
How it was run: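 Compound titrations were preincubated 15 minutes at room temperature with substrate, antibody and pre-activated JNK3-containing HepG2 lysate. Reactions were started with 10 uM ATP and stopped with EDTA-containing bead buffer for AlphaScreen detection.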

CCC(NC(C)C)C(O)c1ccc(O)c(O)c1 (stereo not drawn)
inactive: activity change, negative = inhibition ([1]; at 17.2 µM (top of the series)) -6.11% | activity change, negative = inhibition ([2]; at 17.2 µM (top of the series)) 3% | activity, negative = inhibition ([3]; at 17.2 µM (top of the series)) 1.25%

Cc1c(N(C)CS(=O)(=O)O)c(=O)n(-c2ccccc2)n1C
inactive: activity change, negative = inhibition ([1]; at 17.2 µM (top of the series)) 6.43% | Potency [4] | activity change, negative = inhibition ([2]; at 17.2 µM (top of the series)) -4.94% | Potency [5] > 20.6 µM | Potency [6] > 20.6 µM | outcome [7]

C[C@@H]1C(=O)NC2=Nc3cccc(Cl)c3CN21
inactive: activity change, negative = inhibition ([1]; at 38 µM (top of the series)) 9.37% | activity change, negative = inhibition ([2]; at 38 µM (top of the series)) -0.581% | activity, negative = inhibition ([3]; at 38 µM (top of the series)) -15.9% | Potency [5] > 46 µM | Potency [6] > 46 µM

CCn1cc(C(=O)O)c(=O)c2cnc(N3CCCC3)nc21
inactive: activity change, negative = inhibition ([1]; at 17.2 µM (top of the series)) 5.94% | activity change, negative = inhibition ([2]; at 17.2 µM (top of the series)) 5.83% | activity, negative = inhibition ([3]; at 17.2 µM (top of the series)) 2.28% | Potency [5] > 20.6 µM | Potency [6] > 20.6 µM | outcome [7]

C[C@H](CCC(=O)O)[C@H]1CC[C@H]2[C@@H]3C(=O)C[C@@H]4CC(=O)CC[C@]4(C)[C@H]3CC(=O)[C@]12C
inactive: activity change, negative = inhibition ([1]; at 17.2 µM (top of the series)) 8.36% | activity change, negative = inhibition ([2]; at 17.2 µM (top of the series)) 13.3% | activity, negative = inhibition ([3]; at 17.2 µM (top of the series)) 1.08% | Potency [5] > 20.6 µM

O=C(OCCOCCO)c1ccccc1Nc1cccc(C(F)(F)F)c1
inactive: activity change, negative = inhibition ([1]; at 17.2 µM (top of the series)) -27.7% | activity change, negative = inhibition ([2]; at 17.2 µM (top of the series)) -18% | activity, negative = inhibition ([3]; at 17.2 µM (top of the series)) -10.5% | Potency [5] > 20.6 µM | Potency [6] > 20.6 µM | outcome [7]

CCCCOc1ccc(C(=O)CCN2CCCCC2)cc1
inactive: activity change, negative = inhibition ([1]; at 17.2 µM (top of the series)) 18.2% and 12.3% | activity, negative = inhibition ([3]; at 17.2 µM (top of the series)) -25% and -28.6% | Potency [5] > 20.6 µM | Potency [6] > 20.6 µM | outcome [7]
active: Potency [4] 3.16 µM

CC(=O)N(O)CCCCCNC(=O)CCC(=O)N(O)CCCCCNC(=O)CCC(=O)N(O)CCCCCN
inactive: activity change, negative = inhibition ([1]; at 17.2 µM (top of the series)) -6.04% | Potency [4] | activity, negative = inhibition ([3]; at 17.2 µM (top of the series)) 10.3% | Potency [5] > 20.6 µM | Potency [6] > 20.6 µM | outcome [7]

CCCC1O[C@@H]2C[C@H]3[C@@H]4CCC5=CC(=O)C=C[C@]5(C)[C@H]4[C@@H](O)C[C@]3(C)[C@]2(C(=O)CO)O1 (stereo partly drawn)
inactive: activity change, negative = inhibition ([1]; at 17.2 µM (top of the series)) 2.92% | activity change, negative = inhibition ([2]; at 17.2 µM (top of the series)) 23.6%

CN1CCN(CCCN2c3ccccc3Sc3ccc(S(=O)(=O)N(C)C)cc32)CC1
inactive: activity change, negative = inhibition ([1]; at 17.2 µM (top of the series)) 16.8% | Potency [5] > 20.6 µM | Potency [6] > 20.6 µM | outcome [7]
active: Potency [4] 12.6 µM

CCCCCCCCCCCCCCCC[N+](C)(C)CCN(Cc1ccc(OC)cc1)c1ncccn1
inactive: activity change, negative = inhibition ([1]; at 17.2 µM (top of the series)) 21.6% | activity change, negative = inhibition ([2]; at 17.2 µM (top of the series)) 8.86% | activity, negative = inhibition ([3]; at 17.2 µM (top of the series)) 11.5% | Potency [5] > 20.6 µM | Potency [6] > 20.6 µM | outcome [7]

CN1CCC[C@@H]1c1cccnc1
inactive: activity change, negative = inhibition ([1]; at 38 µM (top of the series)) 12.2% | activity change, negative = inhibition ([2]; at 38 µM (top of the series)) -1.61% | activity, negative = inhibition ([3]; at 38 µM (top of the series)) -4.46%
